Source: PubChem BioAssay (National Center for Advancing Translational Sciences (NCATS))
PLK1 PBD inh: blocks phosphopeptide binding to human PLK1 polo-box domain; P53350; Plk1 PBD binding of FITC phosphopeptide, fluorescence polarization; Potency, µM, inactives show max response, negative = inhibition, hits mostly inhibitors; 360,000 tested, 2.8% active; AID 720504; note: potency is the fitted concentration of half-maximal effect; series mostly up to about 57 µM; % is set by controls: 0 for no effect and ±100 for the full control effect; nearly all actives have a fitted effect of over 65% in size
WRN inhibitor: blocks human WRN helicase. Q14191. WRN helicase unwinding, fluorescent forked duplex, kinetic. Potency, µM (doses to about 114 µM), inactives show at the highest dose activity change, negative = inhibition, most hits filed as inhibitors. 360,000 tested, 0.46% active. AID 651768; note: potency is the fitted concentration of half-maximal effect; % is set by controls: 0 for no effect and ±100 for the full control effect; nearly all actives have a fitted effect of over 55% in size
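Kinetic red-fluorescence monitoring (525/598 nm) tracks WRN helicase activity after 100 nM fluorophore-quencher forked duplex and 2 mM ATP are added to 20 nM enzyme pretreated 15 min at room temperature with compound.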
TCR activator: activates T cell receptor signaling; 330,000 tested, under 10 active; primary human leukocytes, anti-CD3, IL-2 HTRF, 48 h; AID 504894; Potency, µM (top dose mostly 9.22 µM), without a hit: at the highest dose activation of IL-2 secretion, usual class: activators; note: % of control where 0% means no effect
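48 hr co-incubation of compounds, a-CD3 beads and primary human leukocytes; IL-2 quantified homogeneously by HTRF with anti-IL-2 K and d2 conjugates.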
FEN1 inhibitor: inhibitors of human flap endonuclease 1 | AID 588795 | 390,000 tested, 0.35% active | P39748 | Recombinant FEN1 flap cleavage, fluorescence, 15 min | Potency, µM (doses to about 114 µM), without a hit: at the highest dose activity change, negative = inhibition, actives largely listed as inhibitors; note: potency is the fitted concentration of half-maximal effect; % is set by controls: 0 for no effect and ±100 for the full control effect; nearly all actives have a fitted effect of over 65% in size
Target sequence (P39748 whole entry, looked up): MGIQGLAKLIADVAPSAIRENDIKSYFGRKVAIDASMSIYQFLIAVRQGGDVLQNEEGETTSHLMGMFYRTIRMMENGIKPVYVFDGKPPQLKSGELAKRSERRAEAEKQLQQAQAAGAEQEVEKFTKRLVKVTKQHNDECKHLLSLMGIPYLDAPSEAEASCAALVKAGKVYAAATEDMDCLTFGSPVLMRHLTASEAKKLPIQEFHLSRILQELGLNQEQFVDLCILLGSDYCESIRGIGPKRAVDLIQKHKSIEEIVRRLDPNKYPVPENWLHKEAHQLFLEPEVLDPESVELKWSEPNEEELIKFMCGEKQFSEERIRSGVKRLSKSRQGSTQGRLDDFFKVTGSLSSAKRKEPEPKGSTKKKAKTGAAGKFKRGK
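Steps: FEN1 (10 nM) dispensed; compound added by pin tool; 15 min at room temperature; substrate added to 50 nM final; reads at 0 min and 15 min; data normalized and fitted (four-parameter Hill).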
PI5P4Ka inh: inhibitors of human PI5P4K alpha; P48426; PI5P4Kalpha enzyme, ADP-Glo luminescence, 60 min; stronger effect = lower value; max response, %; 330,000 tested, 1.2% active; AID 652105; active = max response of -50% or lower; inconclusive = between -30% and -50%; inactive = -30% or higher; note: value at the top dose of about 77 µM; % is set by controls: 0 for no effect and ±100 for the full control effect
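Enzyme plus substrate dispensed, test compounds pinned in, then ATP (5 microM final) added. After 60 min at RT, ADP-Glo reagent 1 for 45 min and reagent 2 for 30 min preceded luminescence imaging.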
VDR inh: blocks the human vitamin D receptor; 400,000 tested, 0.93% active; VDR-SRC2-3 peptide fluorescence polarization, 2 h; Potency, µM, without a hit: max response, negative = inhibition, hits mostly inhibitors; note: potency is the fitted concentration of half-maximal effect; % is set by controls: 0 for no effect and ±100 for the full control effect
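Two reagent solutions held at 4 deg C in the dark were dispensed, compounds pinned at 23 nl, and the mixture incubated 2 h at room temperature. Read-out: fluorescence polarization of VDR–SRC2-3 peptide binding.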
The depositor's hits bear a star; ! = not active in a repeat; [ ] = remark or other dose. Most compounds without a hit are left out; they make up all but 3.7% or so of the library. Unless noted, calls come from the whole dose curve; as a rule, active = well fitted curve in the direction sought with a large enough effect; inconclusive = small, poorly fitted or top-dose-only effect, or another doubt; inactive = no such curve, though single readings can be large; an effect the other way counts as inactive or inconclusive.

Screening COc1ccc2c(c1O)-c1cc(O)cc3c1[C@@H](C2)N(C)CC3 returned VDR inh 2.9%.
For O=c1[nH]/c(=C\c2ccc(N(CCCl)CCCl)cc2)c(=O)[nH]/c1=C\c1ccc(N(CCCl)CCCl)cc1 the results were FEN1 inhibitor -4.2%.
Screening O=C(c1ccccc1)c1cn(CC(=O)N2CCOCC2)c2ccccc12 returned PLK1 PBD inh 23.8µM*, WRN inhibitor -4.5%, TCR activator 1.3%, FEN1 inhibitor -7.9%, PI5P4Ka inh inconclusive and VDR inh -0.8%.
`CC(=O)N1C[C@H](O)C[C@H]1C(=O)O` gave PLK1 PBD inh inconclusive, WRN inhibitor 9.6%, TCR activator 0.4%, FEN1 inhibitor -8.8%, PI5P4Ka inh -6.8 and VDR inh -11.4%.
For O=C1NC(=O)C(=Cc2ccc3ccccc3c2)C(=O)N1 the results were PLK1 PBD inh 4.23µM*, WRN inhibitor -25.4%, TCR activator -9.2%, FEN1 inhibitor inconclusive, PI5P4Ka inh -79.4* and VDR inh inconclusive.
For COc1ccc(/C=C/C(=O)N2CC3C[C@@H](C2)Cn2c3cccc2=O)cc1OC the results were VDR inh 0.0%.
`c1ccc2c(c1)-c1cccc3cccc-2c13` gave PLK1 PBD inh 0.4%, WRN inhibitor 0.3%, TCR activator 4.4%, FEN1 inhibitor -2.4%, PI5P4Ka inh 3.9 and VDR inh -9.2%.
`O=C1CCCC2[C@@H]3CCCN4CCC[C@@H](CN12)C34` (some centres undefined) gave VDR inh 3.3%.
For C/C(=C/CCC(C)[C@H]1CC[C@@]2(C)C3=C(CC[C@]12C)[C@@]1(C)CCC(=O)C(C)(C)[C@@H]1CC3)C(=O)O (some centres undefined) the results were PLK1 PBD inh 13.4µM*, WRN inhibitor 79.4µM*, TCR activator 0.2%, FEN1 inhibitor 50.1µM*, PI5P4Ka inh -0.3 and VDR inh inconclusive.
Screening O=C(c1ccccc1)c1cn(CC(=O)N2CCCC2)c2ccccc12 returned PLK1 PBD inh -2.8%, WRN inhibitor -4.8%, TCR activator -3.0%, FEN1 inhibitor -7.9%, PI5P4Ka inh 0.2 and VDR inh 14.0%.
For O=C(COc1ccccc1/C=C1/NC(=O)NC1=O)Nc1ccccc1 the results were PLK1 PBD inh 3.36µM*, WRN inhibitor 9.9%, TCR activator -6.3%[46.1 µM], FEN1 inhibitor inconclusive, PI5P4Ka inh inconclusive and VDR inh inconclusive.
`Nc1c(C(=O)NCCCc2ccccc2)c2nc3ccccc3nc2n1Cc1cccs1` gave PLK1 PBD inh -10.5%, WRN inhibitor -18.8%, TCR activator -15.6%, FEN1 inhibitor -24.5% and VDR inh 79.4µM*.
CCOC(=O)Cc1[nH]nc2c1C(c1ccoc1)C(C#N)=C(N)O2 (centres undefined) was read as PLK1 PBD inh inconclusive, WRN inhibitor -7.7%, TCR activator 3.6%, FEN1 inhibitor 3.9% and VDR inh 8.7%.
`Oc1ccc(/C=N/NP(=S)(c2ccccc2)c2ccccc2)c(O)c1O` gave PLK1 PBD inh 10.6µM*, WRN inhibitor inconclusive, TCR activator -5.4%, FEN1 inhibitor inconclusive, PI5P4Ka inh -51.2* and VDR inh -15.2%.
Screening CC1=C[C@H]2[C@]3(O)C(C=C(CO)C[C@]2(O)C1=O)[C@@H]1C(C)(C)[C@]1(O)[C@H](O)[C@H]3C (some centres undefined) returned VDR inh 4.1%.
For CC(=O)OC1CC(OC(C)=O)[C@]2(C)C(CC(OC(C)=O)[C@]3(C)C2CC[C@@]2(C)C(c4ccoc4)C(=O)C4O[C@]432)C1(C)C (some centres undefined) the results were VDR inh -4.5%.
C[C@@H]1CC[C@H]2[C@@H](C)C(=O)O[C@@H]3OC4(C)CC[C@@H]1[C@]32OO4 was read as VDR inh -1.4%.
COc1ccc(/C=C2\C(=O)NC(=O)N(Cc3ccccc3)C2=O)c(OC)c1OC was read as PLK1 PBD inh 11.9µM*, WRN inhibitor -5.9%, TCR activator 4.7%, FEN1 inhibitor inconclusive, PI5P4Ka inh -29.4 and VDR inh inconclusive.
`CC(=O)O[C@H]1C(=O)[C@@]2(C)C([C@H](OC(=O)c3ccccc3)[C@]3(O)C[C@H](OC(=O)[C@H](O)[C@@H](NC(=O)c4ccccc4)c4ccccc4)C(C)=C1C3(C)C)[C@]1(OC(C)=O)CO[C@@H]1C[C@@H]2OC(=O)[C@H](C)NC(=O)c1ccc(-c2c3ccc(=O)cc-3oc3cc(O)ccc23)c(C(=O)O)c1` (some centres undefined) gave VDR inh -14.4%.
Screening CCC(=O)c1ccc(OC)c(OC)c1 returned PLK1 PBD inh -12.2%, WRN inhibitor -6.3%, TCR activator 0.2%, FEN1 inhibitor 11.5%, PI5P4Ka inh 8.1 and VDR inh -6.7%.
`O=C1NC(=O)C(=Cc2cc([N+](=O)[O-])ccc2N2CCCCC2)C(=O)N1` gave PLK1 PBD inh -7.8%, WRN inhibitor -11.5%, TCR activator 3.4%, FEN1 inhibitor -12.0%, PI5P4Ka inh 2.4 and VDR inh -3.5%.
O=c1[nH]cc(N(CCCl)CCCl)c(=O)[nH]1 was read as VDR inh 17.8µM*.
O=C(O)Cc1cccnc1C(=O)O was read as VDR inh -4.0%.
Screening CC1CC(Cl)CCC1C(=O)OC(C)(C)C (centres undefined) returned VDR inh 15.8%.
For Cc1ccc(CC2C(=O)N(C)C(=O)N(C)C2=O)s1 the results were PLK1 PBD inh 26.7µM*, WRN inhibitor 1.3%, TCR activator 2.9%, FEN1 inhibitor -2.5% and VDR inh inconclusive.
For C/C(=C(/CCOC(=O)C(C)C)SS/C(CCOC(=O)C(C)C)=C(\C)N(C=O)Cc1cnc(C)nc1N)N(C=O)Cc1cnc(C)nc1N the results were VDR inh 15.8µM*.
Screening C=CCN1CCc2cccc3c2[C@H]1Cc1ccc(O)c(O)c1-3 returned PLK1 PBD inh 37.7µM*, WRN inhibitor -3.1%[57.1 µM], TCR activator 4.6%, FEN1 inhibitor -19.7%, PI5P4Ka inh -11.1 and VDR inh 10µM*!.
For CCOc1cc(/C=C(\C#N)C(=O)NCC2CCCO2)ccc1OCC(N)=O (centres undefined) the results were PLK1 PBD inh 29.9µM*, WRN inhibitor 4.0%, TCR activator -5.4%, FEN1 inhibitor 22.9%, PI5P4Ka inh -3.8 and VDR inh -26.4%.
Screening CC[C@]12CCCN3CCC4(c5ccccc5NC4C(C(=O)O)C1)C32 (some centres undefined) returned VDR inh -15.1%.
`CCN(CC)c1ccccc1` gave PLK1 PBD inh -1.5%, WRN inhibitor 3.1%, TCR activator -0.9%, FEN1 inhibitor 1.6%, PI5P4Ka inh 6.2 and VDR inh -15.0%.
Screening O=c1[nH]c2sccc2c2ccccc12 returned VDR inh 0.9%.
COc1ccc(NC(=O)N2CCC3(CC2)CCN(C(=O)Oc2ccccc2)CC3)cc1 was read as VDR inh 6.1%.
For COc1ccc(CN2C(=O)NC(=O)/C(=C\c3cc(OC)c(OC)c(OC)c3)C2=O)cc1 the results were PLK1 PBD inh 8.44µM*, WRN inhibitor 50.1µM*, TCR activator -4.0%, FEN1 inhibitor -0.6%, PI5P4Ka inh inconclusive and VDR inh 50.1µM*.
